According to PubChem BioAssay (NCI):
Compounds without any hit were thinned out: in the full panel of roughly 83,000, 20% have a hit.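 Cell lines were cultured in 96-well plates, exposed to a single compound concentration, and assessed for percent growth 48 hours later.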 Calls of active or inactive are those of the source. How the source made its calls: active means growth percent below 10; inactive means the rest.

Tests used:
Experiment in all cases: NCI-60 one-dose screen, 48 h (100 = growth as untreated, 0 = no growth, -100 = all killed)
Conditions in all cases: 10 µM unless noted
HCT-15 colon = tested on: HCT-15 colon
HT29 colon = tested on: HT29 colon
SNB-75 CNS = tested on: SNB-75 CNS
SNB-19 CNS = tested on: SNB-19 CNS
U251 CNS = tested on: U251 CNS
PC-3 prostate = tested on: PC-3 prostate
SK-MEL-5 melanoma = tested on: SK-MEL-5 melanoma
UACC-62 melanoma = tested on: UACC-62 melanoma
LOX IMVI melanoma = tested on: LOX IMVI melanoma
SK-MEL-28 melanoma = tested on: SK-MEL-28 melanoma
SK-MEL-2 melanoma = tested on: SK-MEL-2 melanoma
EKVX NSCLC = tested on: EKVX NSCLC
SN12C renal = tested on: SN12C renal
UO-31 renal = tested on: UO-31 renal
TK-10 renal = tested on: TK-10 renal
ACHN renal = tested on: ACHN renal
A498 renal = tested on: A498 renal
CCRF-CEM leukemia = tested on: CCRF-CEM leukemia
MOLT-4 leukemia = tested on: MOLT-4 leukemia
CAKI-1 renal = tested on: CAKI-1 renal

Measured: growth

NC1=CC(=O)C(=O)c2ccccc21
inactive: HCT-15 colon 92.1% | HT29 colon 106% | SNB-75 CNS 113% | SNB-19 CNS 93.2% | U251 CNS 88% | PC-3 prostate 91.1% | SK-MEL-5 melanoma 77.5% | UACC-62 melanoma 39.4% | SK-MEL-28 melanoma 75.2% | SK-MEL-2 melanoma 75.1% | EKVX NSCLC 76.2% | SN12C renal 84.2% | UO-31 renal 71.3% | TK-10 renal 114% | ACHN renal 85.2% | A498 renal 101% | CCRF-CEM leukemia 93% | MOLT-4 leukemia 74.1%
active: LOX IMVI melanoma 7.65%

Nc1ccc(N2CCOCC2)cc1
inactive: HCT-15 colon 103% | HT29 colon 109% | SNB-75 CNS 91.9% | SNB-19 CNS 91.1% | U251 CNS 98% | PC-3 prostate 101% | SK-MEL-5 melanoma 92.7% | UACC-62 melanoma 86.6% | LOX IMVI melanoma 104% | SK-MEL-28 melanoma 118% | SK-MEL-2 melanoma 91.8% | SN12C renal 94% | UO-31 renal 73.5% | TK-10 renal 91.8% | ACHN renal 86.8% | A498 renal 103% | CCRF-CEM leukemia 124% | MOLT-4 leukemia 118%

O=C([C@@H](COCc1ccccc1)N1C(=O)[C@@H](N2C(=O)OC[C@@H]2c2ccccc2)[C@H]1/C=C/c1ccccc1)N1CCC(CCN2CCCCC2)CC1
inactive: HCT-15 colon 89.2% | HT29 colon 45.5% | SNB-75 CNS 90.9% | SNB-19 CNS 95.1% | U251 CNS 71.5% | PC-3 prostate 67.5% | SK-MEL-5 melanoma 81.6% | UACC-62 melanoma 95.5% | LOX IMVI melanoma 82.1% | SK-MEL-28 melanoma 73.2% | SK-MEL-2 melanoma 71.7% | EKVX NSCLC 93.1% | SN12C renal 83.4% | UO-31 renal 69.3% | TK-10 renal 59.8% | ACHN renal 99% | A498 renal 50.1% | CCRF-CEM leukemia 95.4% | MOLT-4 leukemia 62.8%

CC(=O)C1=C(O)C=C2Oc3c(C(=O)/C=C/c4cc(Cl)cc(Cl)c4)c(O)c(C)c(O)c3[C@]2(C)C1=O
active: HCT-15 colon -35.5% | HT29 colon -23.5% | SNB-75 CNS -39.9% | SNB-19 CNS -24.4% | U251 CNS -29.9% | PC-3 prostate -21.1% | SK-MEL-5 melanoma -89.2% | UACC-62 melanoma -71.2% | LOX IMVI melanoma -54% | SK-MEL-28 melanoma -36.1% | SK-MEL-2 melanoma -62.8% | EKVX NSCLC -15.6% | SN12C renal -31.8% | UO-31 renal -15.1% | TK-10 renal -17.4% | ACHN renal -12.4% | A498 renal -57.7% | CCRF-CEM leukemia -22% | MOLT-4 leukemia -25.3%

CCCCNC(=O)NS(=O)(=O)c1ccc(N2N=C(c3cc(C)ccc3C)CC2c2cc(OC)c(OC)c(OC)c2)cc1 (stereo unspecified)
active: SK-MEL-5 melanoma 6.28% | LOX IMVI melanoma 9.68%
inactive: HCT-15 colon 48.6% | HT29 colon 72.2% | SNB-75 CNS 51.1% | SNB-19 CNS 68% | U251 CNS 51.3% | PC-3 prostate 36.9% | UACC-62 melanoma 49.5% | SK-MEL-28 melanoma 18.6% | SK-MEL-2 melanoma 54.9% | SN12C renal 73.7% | UO-31 renal 32.2% | TK-10 renal 74.5% | ACHN renal 63.6% | CAKI-1 renal 39% | A498 renal 34.6% | CCRF-CEM leukemia 55.1% | MOLT-4 leukemia 30.9%

CCCCCCCCSC1=CC(=O)C(OC)=C(OC)C1=O
inactive: HCT-15 colon 10.9% | HT29 colon 35.4% | SNB-75 CNS 75.7% | SNB-19 CNS 79.3% | U251 CNS 42.5% | UACC-62 melanoma 42.9% | SK-MEL-28 melanoma 72.4% | SK-MEL-2 melanoma 26.3% | EKVX NSCLC 43.8% | SN12C renal 10.7% | A498 renal 65.5%
active: PC-3 prostate -13.9% | SK-MEL-5 melanoma 4.84% | LOX IMVI melanoma -48.7% | UO-31 renal -92.7% | TK-10 renal -99.3% | ACHN renal -77.8% | CCRF-CEM leukemia -15.8% | MOLT-4 leukemia -5.17%

CN(C)CC(=O)Nc1ccc(Cn2nnc3c2C(=O)c2nnn(Cc4ccc(NC(=O)CN(C)C)cc4)c2C3=O)cc1
active: HCT-15 colon 1.94% | HT29 colon -52.5% | SNB-75 CNS -92.8% | SNB-19 CNS -75.1% | U251 CNS -82.1% | PC-3 prostate 1.37% | SK-MEL-5 melanoma -95% | UACC-62 melanoma -66.1% | LOX IMVI melanoma -30.6% | SK-MEL-28 melanoma -47.5% | SN12C renal -47.3% | UO-31 renal -20.6% | TK-10 renal -14.2% | ACHN renal -15.9% | A498 renal -91.3% | CCRF-CEM leukemia -32.9%
inactive: CAKI-1 renal 41.9%

O=C1C[C@H](N2C(=O)c3ccccc3S2(=O)=O)C2CO[C@@H]1O2
inactive: HCT-15 colon 59.6% | HT29 colon 70.4% | SNB-75 CNS 91.3% | SNB-19 CNS 106% | U251 CNS 93.3% | PC-3 prostate 99.7% | SK-MEL-5 melanoma 96.2% | UACC-62 melanoma 100% | LOX IMVI melanoma 18.9% | SK-MEL-28 melanoma 66.1% | SN12C renal 91.8% | UO-31 renal 63.7% | TK-10 renal 92.4% | ACHN renal 78.2% | A498 renal 93.9% | MOLT-4 leukemia 79%
active: CAKI-1 renal -80.1% | CCRF-CEM leukemia 4.58%

CCOC(=O)c1ccc2c(c1)nc(/C=C/c1ccc(Cl)cc1)n2-c1cc(C(C)(C)C)[nH]n1
active: SNB-75 CNS 0.573% | MOLT-4 leukemia -2.76%
inactive: HCT-15 colon 35.6% | HT29 colon 57.7% | SNB-19 CNS 77.6% | U251 CNS 50.5% | PC-3 prostate 62.1% | SK-MEL-5 melanoma 62.1% | UACC-62 melanoma 19.1% | LOX IMVI melanoma 39.9% | SK-MEL-28 melanoma 47.3% | SK-MEL-2 melanoma 79.6% | SN12C renal 74.6% | UO-31 renal 46.8% | TK-10 renal 60% | ACHN renal 23.8% | A498 renal 58.7% | CCRF-CEM leukemia 13.5%
